# Source: PubChem BioAssay (several laboratories)
# TROY NFkB inh = inhibitors of TROY-driven NF-kB signaling, primary screen, Q293 LMP1-TROYcd cells, NF-kB luciferase, uHTS; Q293 LMP1-TROYcd NF-kB luciferase reporter, 4 h; inhibition, % at 10 µM; hit rate 0.98% among 360,000;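 active means compounds whose plate-normalised and pattern-corrected inhibition of the luciferase reporter signal at the single screening dose is 50% or more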
# LGR2 inh = inhibitors of bursicon-induced LGR2 CRE-luciferase signal, primary screen, cell-based, HEK293, CRE-luciferase reporter, bursicon stimulation | bursicon-stimulated, 4 h | inhibition, % at 9.99 µM | hit rate 0.35% among 380,000 | AID 720647, 2013;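 active means drop in luminescence signal, shown as inhibition above about 50% in the replicate tests, limit read from the data, passing the limit was not always enough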;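 further: agonist challenge used bursicon conditioned medium at about half maximal strength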
# EBV LMP1 NFkB = EBV LMP1-driven NF-kappaB luciferase reporter inhibitors, primary screen, cell-based, luminescence, single point. AID 504558, 2011. LMP1-induced NF-kappaB luciferase reporter cells. hit rate 0.69% among 350,000. inhibition, % at 12.5 µM; in the data active means inhibition above about 41%;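 further: 0% = neutral control wells and 100% = reference inhibitor control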
# EWS-Fli block = EWS/Fli-driven NR0B1 reporter inhibitors, primary screen, A673 cells, NR0B1 luciferase, luminescence, MLPCN library | viability-normalised | inhibition, % at 12.6 µM | hit rate 0.67% among 350,000 | AID 651661, 2012;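 active means mean inhibition of at least 50% after viability correction, with every replicate also passing that limit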;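 further: firefly luciferase signal divided by Alamar Blue viability fluorescence both relative to DMSO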
# PAX8 reporter = inhibitors of PAX8-driven TPO luciferase reporter, primary screen, RMG-I cells, single concentration. SteadyGlo, 24 h. inhibition, % at 12.6 µM. hit rate 1.2% among 360,000. AID 652154, 2013;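 active means mean replicate inhibition at least 60% with every replicate also reaching 60%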;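 further: luciferase light reporting Pax8 driven TPO promoter activity; plate controls were median of neutral control wells for no effect and mitoxantrone controls for full effect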
# TWEAK Fn14 block = inhibitors of TWEAK-Fn14 signaling, primary screen, luciferase reporter cells, uHTS; TWEAK-stimulated Fn14 reporter cells, luciferase luminescence, 8 h; inhibition, % at 10 µM; hit rate 2% among 360,000; in the data active means inhibition above about 50%
# An asterisk follows results filed as active; / = no result shown; ! = repeats disagree. Rows were chosen to be rich in hits. Some 3.2% of all compounds tested hit in one or more screens of this group.
SMILES,TROY NFkB inh,LGR2 inh,EBV LMP1 NFkB,EWS-Fli block,PAX8 reporter,TWEAK Fn14 block
Cn1ncc2c(Nc3ccc(Br)cc3)nc(Nc3ccc(Br)cc3)nc21,29,7,-2,-7,9,53*
COc1cc2[nH]c(C(=O)Nc3ccc4c(c3)OCCO4)cc2c(OC)c1OC,56*,1,19,-8,-27,71*
CC1(C)CC(NC(=O)C2CCN(S(=O)(=O)c3ccccc3C(F)(F)F)CC2)CC(C)(C)N1,10,-3,3,5,11,11
Cc1cc(C)nc(SC2=CS(=O)(=O)c3ccccc32)n1,15,/,-16,/,47,53*
CC(=O)Oc1ccc(C23c4ccccc4C2(OC(C)=O)c2cc(OC(C)=O)ccc23)cc1 (stereo not given),34,11,10,17,9,89*
Cc1cccc(-n2c(O)c(C=Nc3c(C)n(C)n(-c4ccccc4)c3=O)c3ccccc3c2=O)n1,0,-6,58*!,5,0,10
CCCCn1nnnc1C(c1cc2ccccc2o1)N1CCN(c2c(C)cccc2C)CC1 (stereo not given),-9,-20,/,13,-11,18
O=[N+]([O-])c1ccc(S(=O)(=O)c2ccccc2)nc1,58*,52*,53*,58*,109*,54*
CC(=O)OC1CCC2C3CCC4OC(=O)CCC4C3CCC12C (stereo not given),7,-30,3,2,5,-4
c1ccc(-c2ccc(C3[C@H]4CNC[C@@H]3N4Cc3ccccn3)cc2)cc1 (stereo not given in full),/,2,/,-3,-10,/
Cc1ccc(NC(=O)C2COc3ccccc3O2)cc1 (stereo not given),-45,-13,-13,-105,-66,51*
CCC(=O)Nc1c(C)nn(-c2ccc(C)c(C)c2)c1C,-22,-25,-13,-4,-9,4
COc1ccc(CCNC(=O)c2cnccn2)cc1,-6,-5,-9,-14,-22,-12
O=c1c2c(-c3ccccc3)csc2nc2c3ccccc3c(NCCN3CCOCC3)nn12,6,64*,-46,0,20,-19
COCCNC(=O)[C@H]1[C@H](CO)[C@H]2Cn3c(cccc3=O)[C@H]2N1Cc1ccccc1OC,/,-9,/,/,-16,/
CCCCC(CCC(=O)O)(C(=O)OCC)c1csc(N)n1 (stereo not given),/,/,-2,/,/,73*
CC(=O)c1cccc(OCCN2C(=O)NC(C)(C)C2=O)c1,58*,/,-3,/,/,44
COc1cccc(S(=O)(=O)Nc2ccc3c(c2)[C@@H]2C[C@H](CC(=O)NCC(F)(F)F)O[C@H](CO)[C@@H]2O3)c1,/,-26,/,15,-10,/
O=[N+]([O-])c1ccc(N/N=C\c2cccn2-c2ccccc2)nc1,-30,-9,7,/,/,52*
CC(C)NC(=O)N(C)C[C@H]1OCCCC[C@@H](C)Oc2ccc(NC(=O)Nc3ccc(C(F)(F)F)cc3)cc2C(=O)N([C@@H](C)CO)C[C@H]1C,/,15,/,-6,89*,/
Cc1cccc(OCc2n(CC(=O)OC3CC(C)CCC3C(C)C)c3ccccc3[n+]2C)c1 (stereo not given),64*,/,-15,/,/,75*
CCCNC(=O)N[C@@H]1CC[C@@H](CCn2cc(C3CCCC3)nn2)O[C@@H]1CO,/,0,/,-2,0,/
C[C@@H]1CCCCO[C@H](CN(C)C(=O)Nc2ccc(C(F)(F)F)cc2)[C@H](C)CN([C@@H](C)CO)C(=O)c2cc(NS(=O)(=O)c3ccc(F)cc3)ccc2O1,/,14,/,15,68*,/
OC1(c2cccc(C(F)(F)F)c2)CCN(c2ncnc3c2[nH]c2ccccc23)CC1,53*,/,26,/,/,58*
Cc1noc(C)c1S(=O)(=O)Nc1ccc2c(c1)C(=O)N([C@H](C)CO)C[C@@H](C)[C@H](CN(C)C(=O)Nc1ccc(F)cc1)OCCCC[C@H](C)O2,/,3,/,-11,5,/
SMILES,TROY NFkB inh,LGR2 inh,EBV LMP1 NFkB,EWS-Fli block,PAX8 reporter,TWEAK Fn14 block
O=C(/C=C/c1ccc2ccccc2n1)N1CCN(S(=O)(=O)c2ccc(F)cc2)CC1,-1,17,23,25,68*,17
O=C(NC[C@@H]1[C@@H](c2ccccc2)[C@@H](CO)N1CC1CCCC1)c1ccccc1,/,-13,/,6,6,/
CC(=O)c1cccc(NC(=O)CSc2nc3ccccc3c(=O)n2CCCN2CCOCC2)c1,-6,-15,0,-2,18,-10
COc1ccc(-c2ccc([C@@H]3[C@@H](CO)N4CCCCN(C(=O)NC(C)C)C[C@@H]34)cc2)cc1,/,5,/,-10,6,/
O=C(COc1ccccc1Cl)Nc1nc(-c2ccncc2)cs1,37,26,11,-7,2,53*
CO[C@@H](CN(C)C(=O)Nc1ccc(C(F)(F)F)cc1)[C@H](C)CN(Cc1ccccc1Cl)[C@@H](C)CO,/,4,/,17,/,/
CN(CCCS(=O)(=O)[O-])c1ccc(/C=C/c2ccc3ccccc3[n+]2C)cc1,2,-1,-3,-6,5,-9
CC(C)NC(=O)N(C)C[C@H]1OCCCC[C@H](C)Oc2ccc(NC(=O)Cc3ccccc3)cc2C(=O)N([C@H](C)CO)C[C@@H]1C,/,-7,/,/,10,/
COc1cc2c3nnc(-c4ccc(F)cc4)c-3cn(Cc3ccc(F)cc3)c2cc1OC,-60,-22,-4,35,26,-229
COc1ccc(S(=O)(=O)N(C)C[C@@H]2OCCCC[C@H](C)Oc3ccc(NC(=O)Nc4cccc5ccccc45)cc3C(=O)N([C@H](C)CO)C[C@H]2C)cc1,/,0,/,-4,3,/
CC(C)c1ccc(NC(=O)CCNS(=O)(=O)c2cccc3nsnc23)cc1,5,12,2,/,/,0
CO[C@@H]1CN(C)C(=O)c2ccc(NC(C)=O)cc2OC[C@@H](C)N(C(=O)CC2CC2)C[C@@H]1C,/,-18,/,3,0,/
C[C@@H]1CCCCO[C@H](CN(C)CC2CCCCC2)[C@H](C)CN([C@@H](C)CO)C(=O)c2cc(NS(=O)(=O)c3ccc(Cl)cc3)ccc2O1,/,-3,/,65*,104*,/
Cn1c(Cn2cnc([N+](=O)[O-])n2)nnc1SCC(=O)Nc1ccccc1,4,-1,1,-3,81*,17
CS(=O)(=O)N1CCc2cc(-c3csc(NC(=O)C(c4ccccc4)c4ccccc4)n3)ccc21,3,0,-6,/,/,2
O=C(C[C@H]1C=C[C@H](NC(=O)C2CC2)[C@H](CO)O1)NCCc1cscn1,/,-2,/,-4,/,/
C[C@H](CO)N1C[C@H](C)[C@H](CN(C)Cc2ccc(C(F)(F)F)cc2)OCCCC[C@H](C)Oc2ccc(NS(=O)(=O)c3ccccc3)cc2C1=O,/,17,/,10,99*,/
O=C(C[C@H]1C[C@@H]2c3cc(NC(=O)C4CCOCC4)ccc3O[C@@H]2[C@@H](CO)O1)NCc1ccc(Oc2ccccc2)cc1,/,11,/,18,78*,/
COc1cc(C(=O)NCCOc2cc(C)ccc2C(C)C)cc(OC)c1OC,42,7,22,15,20,62*
